Assay outcomes: PubChem BioAssay, National Center for Advancing Translational Sciences (NCATS)
Compounds with a hit are over-represented: about 21% of the library has one in this group of screens.
Cycloheximide cs – counter-screen for Shiga toxin inhibitors: cycloheximide protein synthesis inhibition; cell reporter, cycloheximide protein synthesis inhibition counterscreen; max response, %; 300,000 tested, 12% active; AID 2314; in the data active = max response mostly above about 13%, no sharp cut-off; inactive = mostly below about 14%; note: read at 38.3 µM for the half of the compounds with a filed dose
Shiga toxin inh – blocks Shiga toxin action in Vero cells | Vero cells, Shiga toxin protein synthesis inhibition reporter | inhibition, % at 38.7 µM | 290,000 tested, 9.2% active | AID 2315; in the data active = inhibition mostly above about 28%, no sharp cut-off; inactive = mostly below about 43%
Pf growth 48h – P. falciparum growth inhibition at 48 hours (one generation). P. falciparum luciferase growth in erythrocytes, 48 h. Potency, µM (series often up to 28.7 µM), actives largely listed as inhibitors. 310,000 tested, 5.9% active. AID 504832
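Luciferase-expressing P. falciparum in infected erythrocytes (2% hematocrit, 0.1% parasitemia final) in RPMI 1640/0.5% Albumax were exposed to compound for 48 hours at 37 C, 5% CO2; growth read as luminescence.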
Pf growth 96h – P. falciparum growth inhibition at 96 hour, primary screen for plastid delayed-death inhibitors; P. falciparum luciferase reporter growth, 96 h; Potency, µM (highest dose often 28.7 µM), usual class: inhibitors; 320,000 tested, 6.9% active; AID 504834
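Compounds incubated with erythrocytes infected by luciferase-expressing P. falciparum (2% hematocrit, 0.05% parasitemia final) for 96 hours, 37 C in 5% CO2. Growth inhibition scored as decreased luciferase luminescence.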
Large screens that a line does not name were inactive. Unless noted, calls come from the whole dose curve; as a rule, active = well fitted inhibition curve with a large enough effect; inconclusive = small, poorly fitted or top-dose-only effect, or another doubt; inactive = no such curve, though single readings can be large or run the other way.

O=C(Nc1ccc(Cl)c([N+](=O)[O-])c1)C(Sc1ccccc1)c1ccccc1 (stereo unspecified)	Pf growth 48h 13.1µM, Pf growth 96h inconclusive
Cc1ccc(S(=O)(=O)NCC(=O)N(CC(=O)NCC2CCCO2)Cc2ccccc2)cc1 (stereo unspecified)	none
O=Cc1ccc(-c2ccccc2C(=O)O)o1	none
Oc1oc(-c2ccccc2)nc1C=Nc1cccc2ccccc12	Cycloheximide cs 20
COc1ccc(N(CC(=O)NCCSCc2ccco2)S(=O)(=O)c2ccccc2)cc1	Pf growth 48h inconclusive
CC(C)C[C@@H](NC(=O)C1CCC(CNC(=O)[C@@H]2CCCN2C(=O)OC(C)(C)C)CC1)C(=O)O (stereo partly specified)	none
CCN(CC)Cc1c(C(=O)N/N=C/c2c(Cl)cccc2Cl)nnn1-c1nonc1N	none
CC(=O)N(C)c1ccc(NC(=O)C(Sc2ccccc2)c2ccccc2)cc1 (stereo unspecified)	Cycloheximide cs 18.4, Shiga toxin inh 43.4, Pf growth 48h inconclusive
O=C1[C@H]2[C@@H](c3ccc(F)cc3)N3C(=O)N(c4cccc(F)c4)C(=O)[C@@]3(Cc3ccc(Cl)cc3)[C@H]2C(=O)N1C1CCCCC1	Pf growth 48h 15µM, Pf growth 96h 8.3µM (no result: Cycloheximide cs, Shiga toxin inh)
COCC(C)n1c(C)cc(C(=O)CSc2ncccn2)c1C (stereo unspecified)	Cycloheximide cs 36, Shiga toxin inh 72
CCOC(=O)c1cnc(SCC(=O)c2ccccc2)nc1N	none
CC(C)NC(=O)c1ccc2c3n(nc2c1)-c1ccccc1CO3	Cycloheximide cs 22.0
CC1CCN(C(=O)CSc2ccc(-c3ccc(F)cc3)nn2)CC1	none
COc1ccc(NC(=O)CN(C)C(=O)c2ccc(NS(=O)(=O)c3ccc(F)cc3)cc2)cc1	none (no result: Cycloheximide cs, Shiga toxin inh)
O=C(NCc1nc2ccccc2[nH]1)C1=C[C@H](c2csc3ccccc23)C[C@H](OCc2ccc(CO)cc2)O1	Pf growth 48h 11.7µM, Pf growth 96h 14.7µM
CSc1cc(-c2ccc(Cl)cc2)c(C(=O)NN)s1	Pf growth 48h inconclusive, Pf growth 96h 12µM
Cc1ccc(Nc2nnc(SCC(=O)NC3CCS(=O)(=O)C3)s2)c(C)c1 (stereo unspecified)	Pf growth 48h inconclusive, Pf growth 96h 2.62µM
Cc1[nH]c(C)c2c(=O)n(Cc3ccc(Cl)cc3)ncc12	Pf growth 48h 11.7µM, Pf growth 96h inconclusive
COCCNc1ccc([N+](=O)[O-])cc1C(=O)Nc1cccc(C)n1	Pf growth 96h inconclusive
CC(=O)N1CCN(c2ccc(NC(=S)NC(=O)COc3ccc(C(C)(C)C)cc3)cc2)CC1	Pf growth 96h inconclusive
O=C(CC(Nc1cccc(Cl)c1Cl)C(=O)OCC(=O)c1cccs1)c1ccccc1 (stereo unspecified)	Pf growth 96h inconclusive
O=C(NCc1ccccn1)c1ccc(NS(=O)(=O)c2cccc(Cl)c2)cc1	Pf growth 96h inconclusive
CCc1nnc(NC(=O)Cc2ccc(Br)cc2)s1	none
O=C(c1cc(COc2cccc(C(F)(F)F)c2)on1)N1C[C@@H]2CCC[C@H]1C2	Cycloheximide cs 34, Shiga toxin inh 77, Pf growth 48h inconclusive
CCC(CC)C(=O)Nc1nnc(S(=O)(=O)N2CCCc3ccccc32)s1	Pf growth 96h 15µM
COc1cc2c(Nc3ccc(Br)cc3F)ncnc2cc1OCC1CCN(C)CC1	Pf growth 48h 0.67µM, Pf growth 96h 1.5µM (no result: Cycloheximide cs, Shiga toxin inh)
O=C(NNC1=C(C(=O)C(F)(F)F)CCC1)c1ccccc1Cl	none (no result: Pf growth 48h)
COCCN(CC1CCCN(C2Cc3ccccc3C2)C1)C(=O)CSC (stereo unspecified)	Pf growth 48h inconclusive, Pf growth 96h inconclusive
COc1ccc(Nc2nc(OC)nc(N3CCOCC3)n2)cc1	none
CCCCn1nnc(NC(=O)c2ccc(-c3ccccc3[N+](=O)[O-])o2)n1	Cycloheximide cs 27.5, Shiga toxin inh 49.5, Pf growth 96h 8.28µM
COc1cc(Cl)ccc1OCc1cc(C(=O)N2C[C@H]3CC[C@H]2C3)no1	Cycloheximide cs 55, Shiga toxin inh 108
O=C(Cn1nc(-c2cccc([N+](=O)[O-])c2)c2ccccc2c1=O)NCC1CCCO1 (stereo unspecified)	Pf growth 48h inconclusive
CCOCCCn1c(=N)c(C(=O)NCCN2CCOCC2)cc2c(=O)n3cccc(C)c3nc21	Pf growth 96h 1.47µM
O=C(C1CC(=O)N(c2ccc(Cl)cc2)C1)N1CCC(c2nc3ccccc3[nH]2)CC1 (stereo unspecified)	Pf growth 48h 10µM, Pf growth 96h inconclusive (no result: Cycloheximide cs, Shiga toxin inh)
S=c1[nH]c(-c2ccc(Br)cc2)cn1CCc1ccccc1	Pf growth 48h inconclusive, Pf growth 96h 13µM
Cc1noc(C)c1COc1ccc(C(=O)N2CCN(c3ccccn3)CC2)cc1	none (no result: Cycloheximide cs, Shiga toxin inh)
NC(=O)CSc1nc2scc(-c3ccc(Cl)cc3)c2c(=O)n1Cc1ccccc1	Pf growth 48h 11.7µM, Pf growth 96h 8.28µM
Cc1ccc(C)c(NC(=O)CSc2nnc(CNC(=O)c3ccco3)n2C)c1	Pf growth 96h 2.1µM
CCN(CC)C1=NC(=[N+](CC)CC)c2ccccc21	Pf growth 48h 0.74µM, Pf growth 96h 0.29µM
CN1CCN(c2cc3c(nn2)Oc2ccccc2N3C)CC1	none (no result: Cycloheximide cs, Shiga toxin inh)
COc1ccc(C(=O)CSc2nc3c(c(=O)n(C)c(=O)n3C)n2C)cc1	none
